# Experimental data: ChEMBL document CHEMBL1961873, “Compounds: GSK PKIS; Assays: Nanosyn kinase panel” (2012)
# Tests used:
# [1] = biological target: RAC-alpha serine/threonine-protein kinase (Homo sapiens) (UniProt P31749); conditions: at 0.1 µM
# [2] = biological target: RAC-alpha serine/threonine-protein kinase (Homo sapiens) (UniProt P31749); conditions: at 1 µM
# [3] = biological target: RAC-beta serine/threonine-protein kinase (Homo sapiens) (UniProt P31751); conditions: at 0.1 µM
# [4] = biological target: RAC-beta serine/threonine-protein kinase (Homo sapiens) (UniProt P31751); conditions: at 1 µM
# [5] = biological target: RAC-gamma serine/threonine-protein kinase (Homo sapiens) (UniProt Q9Y243); conditions: at 0.1 µM
# [6] = biological target: RAC-gamma serine/threonine-protein kinase (Homo sapiens) (UniProt Q9Y243); conditions: at 1 µM
# [7] = biological target: G protein-coupled receptor kinase 6 (Homo sapiens) (UniProt P43250); conditions: at 0.1 µM
# [8] = biological target: G protein-coupled receptor kinase 6 (Homo sapiens) (UniProt P43250); conditions: at 1 µM
# [9] = biological target: T1, Rhodopsin kinase GRK7 (Homo sapiens) (UniProt Q8WTQ7); conditions: at 0.1 µM
# T1 sequence (whole entry): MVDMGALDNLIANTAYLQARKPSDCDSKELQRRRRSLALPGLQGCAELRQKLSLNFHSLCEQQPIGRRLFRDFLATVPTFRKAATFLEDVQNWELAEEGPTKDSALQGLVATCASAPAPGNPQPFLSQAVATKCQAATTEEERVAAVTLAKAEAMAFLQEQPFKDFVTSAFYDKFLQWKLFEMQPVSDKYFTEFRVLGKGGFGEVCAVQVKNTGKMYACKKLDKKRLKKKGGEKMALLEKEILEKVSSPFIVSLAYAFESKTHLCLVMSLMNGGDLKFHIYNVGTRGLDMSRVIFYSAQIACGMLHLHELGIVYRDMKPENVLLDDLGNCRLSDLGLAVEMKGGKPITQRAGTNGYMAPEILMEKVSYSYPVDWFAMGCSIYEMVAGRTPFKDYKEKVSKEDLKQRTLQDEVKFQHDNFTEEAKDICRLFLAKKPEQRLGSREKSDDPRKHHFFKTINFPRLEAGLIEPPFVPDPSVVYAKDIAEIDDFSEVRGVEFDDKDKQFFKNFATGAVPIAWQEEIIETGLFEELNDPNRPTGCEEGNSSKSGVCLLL
# [10] = biological target: T1, Rhodopsin kinase GRK7 (Homo sapiens); conditions: at 1 µM
# [11] = biological target: Serine/threonine-protein kinase MRCK alpha (Homo sapiens) (UniProt Q5VT25); conditions: at 0.1 µM
# [12] = biological target: Serine/threonine-protein kinase MRCK alpha (Homo sapiens) (UniProt Q5VT25); conditions: at 1 µM
# [13] = biological target: Serine/threonine-protein kinase MRCK beta (Homo sapiens) (UniProt Q9Y5S2); conditions: at 0.1 µM
# [14] = biological target: Serine/threonine-protein kinase MRCK beta (Homo sapiens) (UniProt Q9Y5S2); conditions: at 1 µM
# [15] = biological target: Ribosomal protein S6 kinase alpha-5 (Homo sapiens) (UniProt O75582); conditions: at 0.1 µM
# [16] = biological target: Ribosomal protein S6 kinase alpha-5 (Homo sapiens) (UniProt O75582); conditions: at 1 µM
# [17] = biological target: Ribosomal protein S6 kinase alpha-4 (Homo sapiens) (UniProt O75676); conditions: at 0.1 µM
# [18] = biological target: Ribosomal protein S6 kinase alpha-4 (Homo sapiens) (UniProt O75676); conditions: at 1 µM
# [19] = biological target: Ribosomal protein S6 kinase beta-1 (Homo sapiens) (UniProt P23443); conditions: at 0.1 µM
# [20] = biological target: Ribosomal protein S6 kinase beta-1 (Homo sapiens) (UniProt P23443); conditions: at 1 µM
# RAC-alpha serine/threonine-protein kinase (Homo sapiens), sequence (P31749 whole entry): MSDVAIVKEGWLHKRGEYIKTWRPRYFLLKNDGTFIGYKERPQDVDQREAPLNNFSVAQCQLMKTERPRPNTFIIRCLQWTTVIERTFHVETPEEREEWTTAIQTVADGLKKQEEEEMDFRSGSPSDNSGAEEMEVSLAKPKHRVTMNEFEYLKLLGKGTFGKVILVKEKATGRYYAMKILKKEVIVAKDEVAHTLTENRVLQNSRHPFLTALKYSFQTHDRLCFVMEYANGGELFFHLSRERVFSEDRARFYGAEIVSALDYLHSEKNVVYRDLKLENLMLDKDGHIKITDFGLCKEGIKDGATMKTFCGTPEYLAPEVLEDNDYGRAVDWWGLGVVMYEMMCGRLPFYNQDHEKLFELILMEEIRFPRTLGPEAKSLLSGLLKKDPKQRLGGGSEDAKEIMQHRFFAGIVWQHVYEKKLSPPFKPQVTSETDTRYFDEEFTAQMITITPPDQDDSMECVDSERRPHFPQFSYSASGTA
# RAC-beta serine/threonine-protein kinase (Homo sapiens), sequence (P31751 whole entry): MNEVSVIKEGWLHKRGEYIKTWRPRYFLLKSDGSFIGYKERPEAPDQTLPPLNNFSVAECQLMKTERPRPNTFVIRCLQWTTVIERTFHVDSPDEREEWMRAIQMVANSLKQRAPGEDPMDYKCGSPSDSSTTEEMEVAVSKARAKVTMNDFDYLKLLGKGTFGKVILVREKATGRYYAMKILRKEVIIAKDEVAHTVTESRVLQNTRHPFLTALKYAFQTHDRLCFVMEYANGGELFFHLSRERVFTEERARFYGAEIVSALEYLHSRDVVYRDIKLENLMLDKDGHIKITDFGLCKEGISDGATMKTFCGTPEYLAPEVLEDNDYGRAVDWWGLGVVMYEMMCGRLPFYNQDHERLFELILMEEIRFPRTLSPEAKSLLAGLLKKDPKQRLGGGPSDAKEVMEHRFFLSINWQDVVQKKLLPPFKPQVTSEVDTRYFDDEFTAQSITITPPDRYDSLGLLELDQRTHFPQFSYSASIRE
# Serine/threonine-protein kinase MRCK beta (Homo sapiens), sequence (Q9Y5S2 whole entry): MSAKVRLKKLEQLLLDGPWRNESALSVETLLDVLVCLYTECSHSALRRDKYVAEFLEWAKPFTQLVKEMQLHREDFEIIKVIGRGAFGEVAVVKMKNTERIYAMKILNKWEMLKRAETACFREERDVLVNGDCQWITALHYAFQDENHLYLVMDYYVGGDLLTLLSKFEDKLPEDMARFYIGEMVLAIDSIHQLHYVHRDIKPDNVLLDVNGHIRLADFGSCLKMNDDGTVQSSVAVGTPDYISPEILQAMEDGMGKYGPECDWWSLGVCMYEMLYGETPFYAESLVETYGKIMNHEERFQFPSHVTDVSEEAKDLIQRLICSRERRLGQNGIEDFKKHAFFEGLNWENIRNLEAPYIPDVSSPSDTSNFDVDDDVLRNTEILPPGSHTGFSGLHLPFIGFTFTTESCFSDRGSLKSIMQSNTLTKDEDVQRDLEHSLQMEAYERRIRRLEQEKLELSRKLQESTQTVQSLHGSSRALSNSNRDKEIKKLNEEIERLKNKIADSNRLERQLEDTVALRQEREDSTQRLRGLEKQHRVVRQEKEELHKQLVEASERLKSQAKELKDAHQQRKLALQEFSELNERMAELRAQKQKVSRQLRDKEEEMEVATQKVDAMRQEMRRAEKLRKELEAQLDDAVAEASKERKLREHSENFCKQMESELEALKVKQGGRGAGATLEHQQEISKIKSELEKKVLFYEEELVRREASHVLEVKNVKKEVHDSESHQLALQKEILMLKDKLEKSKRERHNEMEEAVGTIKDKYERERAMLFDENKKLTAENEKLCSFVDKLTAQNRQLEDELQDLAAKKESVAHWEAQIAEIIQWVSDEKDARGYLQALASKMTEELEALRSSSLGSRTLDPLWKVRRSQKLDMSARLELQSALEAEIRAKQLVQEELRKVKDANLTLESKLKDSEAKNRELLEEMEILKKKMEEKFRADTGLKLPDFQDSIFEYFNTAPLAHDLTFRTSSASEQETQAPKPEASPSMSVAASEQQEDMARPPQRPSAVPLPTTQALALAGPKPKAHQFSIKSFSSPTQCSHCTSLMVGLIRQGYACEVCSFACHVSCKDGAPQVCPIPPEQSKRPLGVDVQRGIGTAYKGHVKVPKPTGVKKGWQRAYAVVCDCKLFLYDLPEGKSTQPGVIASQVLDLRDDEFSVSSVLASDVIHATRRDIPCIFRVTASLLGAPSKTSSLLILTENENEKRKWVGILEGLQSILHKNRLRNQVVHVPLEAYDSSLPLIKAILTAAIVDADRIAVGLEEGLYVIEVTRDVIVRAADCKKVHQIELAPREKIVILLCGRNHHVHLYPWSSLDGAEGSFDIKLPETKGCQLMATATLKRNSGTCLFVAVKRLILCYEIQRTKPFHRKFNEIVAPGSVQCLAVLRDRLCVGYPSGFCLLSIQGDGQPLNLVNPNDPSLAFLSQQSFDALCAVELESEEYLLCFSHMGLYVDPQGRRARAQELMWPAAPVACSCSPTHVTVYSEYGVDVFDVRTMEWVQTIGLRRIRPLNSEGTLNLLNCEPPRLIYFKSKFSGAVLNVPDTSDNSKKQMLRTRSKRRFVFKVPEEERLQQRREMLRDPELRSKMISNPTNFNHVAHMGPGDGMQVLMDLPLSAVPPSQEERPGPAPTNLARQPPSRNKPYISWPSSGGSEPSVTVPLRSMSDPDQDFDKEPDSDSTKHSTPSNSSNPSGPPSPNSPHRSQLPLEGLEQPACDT
# Ribosomal protein S6 kinase alpha-4 (Homo sapiens), sequence (O75676 whole entry, looked up): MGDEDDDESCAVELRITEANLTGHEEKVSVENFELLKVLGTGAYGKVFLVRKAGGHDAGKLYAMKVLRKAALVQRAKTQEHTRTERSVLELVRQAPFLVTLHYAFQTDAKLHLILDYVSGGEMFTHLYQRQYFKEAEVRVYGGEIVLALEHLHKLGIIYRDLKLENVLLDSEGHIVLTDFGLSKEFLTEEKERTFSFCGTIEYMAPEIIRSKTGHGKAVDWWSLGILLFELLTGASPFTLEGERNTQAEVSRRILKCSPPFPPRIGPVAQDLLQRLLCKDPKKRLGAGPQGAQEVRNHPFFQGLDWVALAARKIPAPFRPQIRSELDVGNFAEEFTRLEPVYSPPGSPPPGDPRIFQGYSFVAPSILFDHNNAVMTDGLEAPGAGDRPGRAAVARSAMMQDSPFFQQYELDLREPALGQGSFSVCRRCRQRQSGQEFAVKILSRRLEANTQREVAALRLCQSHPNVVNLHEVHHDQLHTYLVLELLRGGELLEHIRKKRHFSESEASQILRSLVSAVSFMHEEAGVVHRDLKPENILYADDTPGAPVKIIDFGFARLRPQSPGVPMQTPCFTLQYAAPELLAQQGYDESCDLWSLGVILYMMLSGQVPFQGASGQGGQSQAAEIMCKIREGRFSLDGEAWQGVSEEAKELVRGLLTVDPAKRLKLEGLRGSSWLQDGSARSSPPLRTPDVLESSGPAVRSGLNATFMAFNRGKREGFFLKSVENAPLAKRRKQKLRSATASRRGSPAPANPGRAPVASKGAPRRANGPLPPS
# RAC-gamma serine/threonine-protein kinase (Homo sapiens), sequence (Q9Y243 whole entry): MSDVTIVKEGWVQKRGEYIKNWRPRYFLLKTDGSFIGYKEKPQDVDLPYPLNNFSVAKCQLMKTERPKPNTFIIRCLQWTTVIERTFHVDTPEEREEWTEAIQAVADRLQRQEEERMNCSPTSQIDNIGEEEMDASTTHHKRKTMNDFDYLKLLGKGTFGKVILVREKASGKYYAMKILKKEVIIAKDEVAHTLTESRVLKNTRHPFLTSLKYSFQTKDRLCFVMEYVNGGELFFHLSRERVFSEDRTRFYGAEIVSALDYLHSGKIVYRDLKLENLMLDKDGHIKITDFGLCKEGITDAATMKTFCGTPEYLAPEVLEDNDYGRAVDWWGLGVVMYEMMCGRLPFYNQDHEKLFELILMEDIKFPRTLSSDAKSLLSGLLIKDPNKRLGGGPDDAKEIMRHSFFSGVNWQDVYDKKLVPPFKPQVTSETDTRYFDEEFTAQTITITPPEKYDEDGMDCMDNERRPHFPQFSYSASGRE
# Ribosomal protein S6 kinase alpha-5 (Homo sapiens), sequence (O75582 whole entry, looked up): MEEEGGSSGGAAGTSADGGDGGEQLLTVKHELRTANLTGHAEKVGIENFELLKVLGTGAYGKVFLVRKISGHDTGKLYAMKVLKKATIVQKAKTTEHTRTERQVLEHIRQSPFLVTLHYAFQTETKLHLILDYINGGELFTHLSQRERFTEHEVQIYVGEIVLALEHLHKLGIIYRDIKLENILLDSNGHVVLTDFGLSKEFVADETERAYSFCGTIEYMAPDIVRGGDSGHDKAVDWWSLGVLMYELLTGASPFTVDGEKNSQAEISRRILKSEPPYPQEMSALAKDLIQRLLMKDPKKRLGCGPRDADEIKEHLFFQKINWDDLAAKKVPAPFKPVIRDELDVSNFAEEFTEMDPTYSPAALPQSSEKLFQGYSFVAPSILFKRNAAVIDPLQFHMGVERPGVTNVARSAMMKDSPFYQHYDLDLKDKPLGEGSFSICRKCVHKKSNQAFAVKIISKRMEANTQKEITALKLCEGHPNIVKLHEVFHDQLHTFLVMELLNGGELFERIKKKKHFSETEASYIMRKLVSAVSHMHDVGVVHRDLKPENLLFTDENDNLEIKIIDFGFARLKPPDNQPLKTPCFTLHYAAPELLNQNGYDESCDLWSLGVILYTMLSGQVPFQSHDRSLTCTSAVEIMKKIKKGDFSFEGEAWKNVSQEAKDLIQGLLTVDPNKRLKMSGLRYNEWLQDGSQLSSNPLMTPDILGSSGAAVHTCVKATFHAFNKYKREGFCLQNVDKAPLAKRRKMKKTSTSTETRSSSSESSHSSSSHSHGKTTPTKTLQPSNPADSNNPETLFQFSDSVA
Structure (SMILES),inhibition [1],inhibition [2],inhibition [3],inhibition [4],inhibition [5],inhibition [6],inhibition [7],inhibition [8],inhibition [9],inhibition [10],inhibition [11],inhibition [12],inhibition [13],inhibition [14],inhibition [15],inhibition [16],inhibition [17],inhibition [18],inhibition [19],inhibition [20]
CC(=O)Nc1cccc(C#Cc2cncnc2Nc2ccc(OCc3cccc(F)c3)c(Cl)c2)c1,0.35%,2.86%,1.58%,1.24%,0.94%,1.39%,0.81%,-1.5%,3.04%,-3.08%,1.39%,0.82%,1.53%,1.93%,-3.6%,-3.85%,1.16%,2.5%,2.04%,2.07%
c1ccc(-c2nc3n(c2-c2ccc4c(c2)OCO4)CCC3)nc1,0.15%,0.19%,0.67%,0.83%,0.55%,0.06%,3.19%,2.38%,1.13%,3.19%,1.51%,-0.39%,1.65%,4.63%,8.97%,8.14%,5.25%,6.79%,1.12%,0.67%
[O-][S+]1CCN(Cc2ccc(-c3ccc4ncnc(Nc5ccc(OCc6cccc(F)c6)c(Cl)c5)c4c3)o2)CC1,2.98%,0.19%,3.72%,3.57%,2.4%,2.54%,3.23%,4.79%,9.08%,2.57%,-1.31%,-1.3%,-0.28%,-0.43%,3.5%,3.71%,3.38%,4.98%,2.86%,3.84%
CCn1c(-c2nonc2N)nc2c(C#CC(C)(C)O)ncc(OC3CCNCC3)c21,70.1%,92.8%,85.2%,95.5%,74.7%,94.2%,4.09%,7.13%,7.74%,17%,8.47%,33.8%,2.8%,22.5%,2.46%,11.8%,3.66%,14.9%,4.92%,26.5%
CCN(CC)S(=O)(=O)c1ccc(OC)c(Nc2ncc(-c3ccccc3)o2)c1,0.87%,-0.4%,0.37%,0.18%,2.3%,-1.03%,1.87%,-0.46%,3.17%,-3.96%,1.92%,0.2%,-0.21%,-0.04%,3.03%,6.51%,0.54%,1.06%,1.32%,0.49%
Fc1cccc(COc2ccc(Nc3ncnc4sc(-c5ccco5)cc34)cc2Cl)c1,0.99%,0.75%,0.95%,1.84%,0.12%,50.3%,2.57%,11.6%,11.4%,43.4%,-3.73%,-2.22%,-0.66%,-0.82%,8.97%,7.53%,2.45%,1.61%,1.01%,1.47%
COc1ccc(CNC(=O)c2ccc(-c3cc(-c4nnc(C)o4)ccc3C)cc2)cc1,0.11%,0.4%,0.92%,1.2%,0.06%,0.12%,6.21%,16.4%,2.86%,10.6%,2.98%,6.58%,2.16%,2.99%,9.25%,9.58%,3.89%,4.66%,1.64%,2.15%
CCn1c(-c2nonc2N)nc2ccccc21,1.46%,2.48%,0.69%,2.24%,0.81%,3.67%,1.21%,-3.25%,1.89%,-9.67%,1.63%,10.9%,1.39%,10.9%,23.3%,62.5%,7.88%,40.4%,22.1%,70.5%
Nc1nc(-c2ccc(F)cc2)c(-c2ccc3ncccc3n2)s1,0.67%,1.34%,2.24%,2.19%,5.53%,1.9%,5.89%,5.57%,6.78%,7.94%,-0.11%,3.87%,0.89%,0.94%,3.54%,3.83%,3.18%,4.49%,2.53%,2.7%
CCc1nn2ncccc2c1-c1ccnc(NC2CC2)n1,0.3%,0.03%,-0.16%,0.84%,0.81%,0.1%,3.01%,4.64%,3.97%,1.72%,3.74%,2.27%,1.18%,2.16%,0.41%,1.19%,1.26%,3.44%,1.12%,2.51%
CCOc1ccc2c(-c3ccnc(Nc4cccc(C(F)(F)F)c4)n3)cnn2n1,0.26%,0.31%,0.57%,1.35%,-0.38%,4.77%,-2.91%,-2.59%,3.77%,0.86%,-4.67%,-1.89%,-0.48%,-1.84%,0.66%,-1.09%,1.4%,-0.01%,0.31%,-0.17%
COC(=O)Nc1nc2ccc(S(=O)(=O)c3ccc(NC(=O)Nc4cc(C(F)(F)F)ccc4F)cc3)cc2[nH]1,1.04%,0.21%,1.6%,1.74%,2.62%,2.2%,-1.79%,-0.49%,4.02%,1.96%,0.58%,-0.35%,1.96%,1.32%,2.41%,1.23%,0.77%,4.31%,2.42%,0.71%
N#Cc1c(NC(=O)c2ccc(F)cc2)sc2c1CCCC2,-0.22%,0.69%,0.36%,0.77%,2.13%,0.2%,2.85%,4.08%,0.7%,4.43%,0.16%,-0.05%,-0.27%,1.57%,1.16%,2.08%,0.1%,2.25%,-0.29%,0.86%
CN1CCC(n2cnc(-c3ccc(F)cc3)c2-c2ccnc(N)n2)CC1,0.24%,0.29%,0.39%,0.66%,2.57%,2.05%,1.6%,2.25%,3.11%,5.7%,1.47%,1.4%,-1.13%,1.3%,0.55%,2.23%,0.42%,3.67%,-0.73%,1.36%
CC(C)(CO)CNC(=O)c1ccc2c(c1)/C(=N/Nc1ccc(S(N)(=O)=O)cc1)C(=O)N2,0.16%,-0.56%,-1.39%,0.25%,-0.59%,2.3%,0.67%,9.38%,2.93%,-0.41%,-0.66%,-2.01%,0.21%,1.07%,0.88%,0.97%,1.15%,6.02%,-0.13%,2.2%
